Compounds without any hit were thinned out: in the full panel of roughly 83,000, 20% have a hit.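 A percent growth of 40 corresponds to 60% growth inhibition; 0 means no net growth; -100 means all cells died. Active threshold: below 10.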 A number with no mark means an inactive call. Activity calls are given as the source filed them.

The record followed here is PubChem BioAssay (NCI).

What all share (assay): NCI-60 one-dose screen, 48 h (100 = growth as untreated, 0 = no growth, -100 = all killed)
What all share (settings): 10 µM unless noted

The subject of test [1] is SNB-75 CNS.
The test system of test [2] is SNB-19 CNS.
In test [3] the test system is U251 CNS.
For test [4], the system named is PC-3 prostate.
For test [5], the system named is UACC-62 melanoma.
In test [6] the test system is LOX IMVI melanoma.
The subject of test [7] is SK-MEL-28 melanoma.
The test system of test [8] is SK-MEL-2 melanoma.
The subject of test [9] is EKVX NSCLC.
Test [10] has as its system SN12C renal.
The subject of test [11] is UO-31 renal.
The subject of test [12] is TK-10 renal.
Test [13] deals with ACHN renal.
The subject of test [14] is CAKI-1 renal.
For test [15], the system named is A498 renal.
Test [16] deals with CCRF-CEM leukemia.
For test [17], the system named is MOLT-4 leukemia.
The subject of test [18] is SR leukemia.
Test [19] concerns SK-MEL-5 melanoma.

Take `O=[N+]([O-])c1ccc(Oc2cccc(C(F)(F)F)c2)c([N+](=O)[O-])c1`: the growth in [1] is 92.2%; in [2] it was 74.5%; in [3], 18.3%; in [4], 88.9%; in test [5], 34.1%; in test [6], 8.07% (active). Besides, the growth in test [7] was 104%; in test [8], 11.7%; in test [9], 111%; in [10], 28.2%; in [11], 28.6%; in test [12], 11.2%. For the same compound, the growth was 42% in test [13]; 20.2% in [14]; 97.8% in test [15]; 14.7% in test [16]; 17.1% in test [17]; 5.65% (active) in [18].

For the compound `C=CCOc1ccc2c(c1)CC[C@@H]1[C@@H]2CC[C@@]2(C)[C@H]1CC[C@]2(C)O`, the growth in [1] was 93.3%; in [2] it was 110%; in test [3], 74.7%; in test [19], 95.3%; in test [5], 85%; in [6], 76.2%. For the same compound, the growth in test [7] is 97.2%; in test [9], 82%; in test [10] it was 96.7%; in [11] it was 92.6%; in [12], 56.7%; in test [13] it was 85.8%. The growth was 75.4% in [14]; 90.5% in [15]; 70.7% in [16]; 72.5% in [17]; 58% in test [18].

Regarding `O=C(/C(=C/c1cccc([N+](=O)[O-])c1)c1ccccc1)c1ccccc1`, the growth was 56.8% in test [1]; 77% in test [2]; 56.3% in test [3]; 64% in test [4]; 41.5% in test [19]; 10.7% in test [6]. The growth in test [7] was 92.8%; in test [8], 28.8%; in test [10] it was 35.6%; in test [11], 48.8%; in test [13], 40.1%; in test [14], 47.7%. Also, the growth in test [15] was 66.2%; in [17], 4.09% (active); in [18], 4.42% (active).

For the compound `COc1ccc2nccc(/C=C/c3ccnc4ccc(OC)cc34)c2c1`, the growth was 102% in [1]; 109% in test [2]; 107% in [3]; 116% in [19]; 109% in test [5]; 106% in test [6]. Besides, the growth in test [7] was 92.8%; in test [8], 112%; in test [9] it was 105%; in [10], 118%; in [11] it was 97%; in test [12], 148%. In addition, the growth in test [13] was 102%; in [15] it was 87.9%; in [17], 33.1%; in test [18] it was 21.4%.

In the case of `O=C(Nc1cccc([N+](=O)[O-])c1)c1cccc(C(=O)Nc2cccc([N+](=O)[O-])c2)c1`, the growth in test [1] is -40.4% (active); in [2], 60.3%; in test [3], 31.8%; in test [19], 94%; in test [5], 75.1%; in test [6] it was 67.6%. Also, the growth in [7] was 77.2%; in [8], 63.7%; in test [9] it was 84.3%; in [10] it was 45.7%; in test [11], 56.7%; in test [12], 65.5%. The growth in test [13] is 64.7%; in [14], 85.3%; in [15], 92.5%; in test [16], 116%; in test [17] it was 99.3%; in test [18], 83.9%.

Regarding `CN(C)c1ccc2c(c1)/C(=N/O)c1ccccc1-2`, the growth was 76.8% in test [1]; 79.6% in [2]; 48.9% in test [3]; 72.3% in [4]; 90.7% in test [19]; 64.7% in test [5]. Further, the growth in test [6] was 59.4%; in test [7], 75.7%; in test [8], 111%; in test [9] it was 67.7%; in test [10], 95.4%; in test [11] it was 64.5%. The growth was 123% in [12]; 87.5% in test [13]; 46.6% in [14]; 83.8% in test [16]; 81.2% in test [17]; 47.1% in [18].

In the case of `COc1cc(/C=C/C(=O)Nc2cccnc2Nc2cc(OC)c(OC)c(OC)c2)cc(OC)c1OC`, the growth is 82.1% in test [1]; 96.5% in test [2]; 91.3% in test [3]; 93.6% in test [19]; 84.4% in [5]; 101% in test [6]. Further, the growth in test [7] is 103%; in test [8], 96.4%; in test [9], 92%; in test [10], 76.1%; in [11], 89.8%; in test [12], 116%. Further, the growth in test [13] is 96.5%; in [14], 82.3%; in [16], 66.1%; in test [17] it was 94.1%; in test [18], 92.5%.

With `CCOC(=O)c1c(NC(=O)C2CCCCC2C(=O)O)sc2c1CCCC2` (centres undefined), the growth in test [1] is 97.3%; in test [2], 99.8%; in test [3], 99.1%; in test [4] it was 101%; in [19], 95.1%; in test [5], 103%. For the same compound, the growth in test [6] is 90%; in test [7], 110%; in test [8], 107%; in [10] it was 104%; in [11] it was 81.4%; in test [12] it was 113%. Further, the growth was 98.2% in test [13]; 92.7% in test [14]; 109% in test [15]; 99.6% in test [16]; 105% in [17]; 111% in test [18].

As to `c1ccc(-n2nnnc2-c2cccc3ccccc23)cc1`, the growth is -7.18% (active) in test [1]; 36.7% in [2]; 19.5% in test [3]; 5.09% (active) in test [4]; 22.2% in [19]; 31.6% in test [5]. For the same compound, the growth was 18.6% in test [6]; 56.5% in [7]; 54.1% in test [9]; 39.9% in test [10]; 28.7% in [11]; 13.8% in test [12]. The growth was 52.9% in test [13]; 21.8% in [14]; 32.6% in test [15]; 9.58% (active) in [16]; 29.8% in [17].

For `Cc1ccc2c(c1)O/C(=C\c1ccc([N+](=O)[O-])o1)C2=O`, the growth in [1] is 84.3%; in test [2], 93.4%; in test [3] it was 68.3%; in test [4] it was -61.2% (active); in test [19], 76.9%; in [5], 51.5%. For the same compound, the growth in test [6] is 4.66% (active); in test [7], 83.3%; in test [8], 79.2%; in [10], 34.7%; in [11] it was -21.6% (active); in test [12], -32.7% (active). For the same compound, the growth in test [13] is 1.36% (active); in test [14] it was 36.8%; in test [15] it was 122%; in test [16], -32.4% (active); in test [17], -1.6% (active); in [18], 10.6%.

Consider `Clc1ncn[nH]1`, for which the growth in [1] was 83.6%; in [2], 102%; in test [3], 98.2%; in [4], 101%; in test [19], 111%; in [5] it was 99.7%. The growth in test [6] was 102%; in test [7] it was 103%; in [8], 99.4%; in test [10], 103%; in [11], 89.9%; in [12], 93.8%. In addition, the growth was 98.3% in test [13]; 92.5% in test [14]; 106% in test [15]; 103% in test [16]; 105% in [17]; 94% in test [18].

As to `CC1=NN(c2ccccc2Cl)C(=O)/C1=C\c1cn(S(=O)(=O)c2ccc(C)cc2)c2ccccc12`, the growth is 89.3% in test [1]; 114% in test [2]; 103% in test [3]; 106% in test [19]; 86.5% in test [5]; 97.4% in [6]. In addition, the growth in test [7] was 125%; in [8], 114%; in [9], 98%; in test [10], 97.5%; in test [11] it was 78.2%; in test [12], 167%. Further, the growth in test [13] is 97.5%; in test [14], 87.8%; in test [15], 117%; in test [16] it was 135%; in test [17], 173%.

Regarding `COC(=O)CCC1=C(CC(=O)OC)C(C)=N/C1=C\c1[nH]c(-c2ccc[nH]2)cc1OC`, the growth in test [1] is 12.9%; in [2], 69.3%; in test [3] it was 26.5%; in test [19], -22.7% (active); in test [5], -4.87% (active); in [6] it was -48.3% (active). In addition, the growth was 56.9% in [7]; 61.5% in [9]; 38.7% in test [10]; -25.3% (active) in test [11]; 28.3% in test [12]; 15.5% in test [13]. Besides, the growth was 24.7% in [14]; 72.1% in [15]; 2.36% (active) in [16]; -6.53% (active) in test [17]; -24.6% (active) in test [18].
